ATXN2 expr inh: Primary qHTS for Inhibitors of ATXN expression | HEK-293 ATXN2-luciferase reporter, luminescence, 24 h | Potency, µM (doses to about 57 µM), most hits filed as inhibitors | actives 0.72% (n = 360,000) | AID 1745845, 2022; note: nearly all actives have a fitted effect of over 55% in size
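qHTS (up to 57 uM final) was run with 24 h compound exposure of reporter cells at 37 °C. Each well was multiplexed: SteadyGlo luminescence measured ATXN2-luciferase expression after a fluorogenic Gly-Phe-AFC viability readout (25 uM final).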
RORgamma inh: qHTS for inhibitors of ROR gamma transcriptional activity; Drosophila S2 Gal4-RORgamma UAS-luciferase reporter, 20 h; Potency, µM (highest dose often 53.6 µM), hits mostly inhibitors; Nuclear receptor ROR-gamma (Mus musculus), P51450; actives 5.4% (n = 310,000); note: nearly all actives have a fitted effect of over 60% in size
Target sequence (P51450 whole entry, looked up, the tested form may be a part): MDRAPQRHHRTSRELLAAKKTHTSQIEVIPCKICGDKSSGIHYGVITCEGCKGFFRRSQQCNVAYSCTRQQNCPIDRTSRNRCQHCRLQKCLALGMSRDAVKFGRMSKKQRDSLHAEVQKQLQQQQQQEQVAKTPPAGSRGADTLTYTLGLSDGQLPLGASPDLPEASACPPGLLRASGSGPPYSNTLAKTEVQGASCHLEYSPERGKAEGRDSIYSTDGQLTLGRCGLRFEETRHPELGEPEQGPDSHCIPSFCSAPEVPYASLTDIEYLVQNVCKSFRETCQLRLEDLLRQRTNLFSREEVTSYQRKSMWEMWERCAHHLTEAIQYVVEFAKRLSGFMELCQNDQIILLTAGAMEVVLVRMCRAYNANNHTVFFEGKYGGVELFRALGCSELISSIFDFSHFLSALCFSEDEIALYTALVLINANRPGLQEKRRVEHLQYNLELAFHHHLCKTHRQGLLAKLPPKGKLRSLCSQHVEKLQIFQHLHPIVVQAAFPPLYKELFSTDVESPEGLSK
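Stably transfected Drosophila Schneider cells are the test system, with ROR gamma fused to Gal4 and luciferase under UAS control; luminescence is read after 20 hr of 700 uM copper sulfate induction at ambient temperature.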
ATXN viability: Viability Counterscreen for Primary qHTS for Inhibitors of ATXN expression. actives 0.49% (n = 400,000). S2 cells (HEK-293 line with an ATXN2-luciferase reporter) viability, CellTiter-Fluor protease fluorescence, 24 h. Potency, µM (highest dose often 56.7 µM), hits mostly cytotoxic; note: nearly all actives have a fitted effect of over 40% in size
Gal4-VP16 FLuc: VP16 counterscreen qHTS for inhibitors of ROR gamma transcriptional activity | AID 2546, 2010 | Drosophila S2 Gal4-VP16 UAS-luciferase, luminescence, 20 h | actives 3.5% (n = 310,000) | Potency, µM (highest dose often 53.6 µM), actives largely listed as inhibitors;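 note: Gal4-VP16 expression switched on by copper sulfate through the metallothionein promoter; nearly all actives have a fitted effect of over 50% in size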
HepG2 viability: qHTS for Inhibitors of TGF-b: Cytotox Counterscreen; Potency, µM (top dose mostly 46.1 µM), usual class: cytotoxic; actives 0.76% (n = 410,000); HepG2 CAGA-GFP viability, ATP luminescence, 18 h
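CellTiter-Glo luminescence gave cytotoxicity after 18 hours at 37 degrees C. The cells were HepG2 CAGA-GFP in 1% FBS DMEM, stimulated with 500 pg/mL TGF-beta after compound addition. %Activity was normalised to no-cell wells (complete cell-killing) and DMSO (no toxicity), and curves were fitted and classified.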
TGFb SMAD3 inh: qHTS for Inhibitors of TGF-b. HepG2 CAGA-GFP TGF-b/SMAD3 reporter, GFP fluorescence, 18 h; TGF-beta stimulated, 500 pg/mL final. Potency, µM (titrated, usually from 46.1 µM), hits mostly inhibitors. actives 1.2% (n = 410,000); note: nearly all actives have a fitted effect of over 65% in size
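Using HEPG2 CAGA-GFP reporter cells at 1000 cells/well, we pinned test compounds, stimulated with recombinant TGF-beta (500 pg/mL final) and measured total well GFP after 18 h.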
Numbers stand for hits; n = inactive; u = inconclusive; x = not tested or not shown; ! = a repeat was not active; [ ] = dose if it differs, or a comment. In the library only some 6.1% were active in any assay of this set; here they are far more common. Calls come from the whole dose curve; as a rule, active = well fitted curve in the direction sought with a large enough effect; inconclusive = small, poorly fitted or top-dose-only effect, or another doubt; inactive = no such curve, though single readings can be large; an effect the other way counts as inactive or inconclusive.

SMILES	ATXN2 expr inh	RORgamma inh	ATXN viability	Gal4-VP16 FLuc	HepG2 viability	TGFb SMAD3 inh
COc1ccc(C2C=C(C34CC5CC(CC(C5)C3)C4)NC(=S)N2)cc1OC (centres undefined)	n	1.26µM	n	1.58µM	n	u
c1ccc(-c2ccc(-c3nc(-c4ccncc4)no3)cc2)cc1	n	n	n	n	n	n
CC(=O)c1ccc(NC(=S)NC2CCCC(C)C2C)cc1 (centres undefined)	n	5.01µM	n	u	n	n
CCc1ccc(NS(=O)(=O)c2ccc(-c3cc(C)no3)cc2)cc1	x	x	x	x	11µM	u
Cc1cc2c(sc3c(C)ccc(C)c32)c(C)n1	n	17.8µM	n	n	n	n
Cc1cccc(/C(N)=N/OC(=O)c2cccnc2)c1	n	8.9µM	n	u	n	n
Cc1ccc(NC(=O)C2=CC(c3cccs3)=NS(=O)(=O)N2C)cc1	n	n	n	n	n	u
Cc1nnc(NC(=O)CSc2cn(Cc3ccccc3)c3ccccc23)s1	n	11µM	n	n	n	n
CC1CC(C)(C)Nc2ccc(OC(=O)c3ccco3)cc21 (centres undefined)	u	5µM	n	2.5µM	n	u
O=C(NC1CC1)c1ccc2nc(-c3ccco3)c(-c3ccco3)nc2c1	x	x	x	x	n	n
CCC(C)Nc1ccc(NC(C)CC)cc1 (centres undefined)	u	u	x	u	12.6µM!	11.2µM!
CS(=O)(=O)c1ccc(C(=O)Nc2cc(S(C)(=O)=O)ccc2Cl)cc1	n	n	n	n	n	n
CCCCc1ccc(NC(=O)CSc2nnc3[nH]c(=O)cc(C)n23)cc1	x	x	x	x	n	n
CCCc1nc2ccccc2n1CCOc1ccccc1	n	n	n	n	n	n
CCOc1ccc(/C=N/NC(=S)NC2CC3CCC2C3)cc1 (centres undefined)	n	5µM	n	u	n	n
CCCCC1=NN2C(=N)CC(=O)N=C2S1	n	10µM	n	n	n	n
CCOCc1cc(CN2CCN(c3ccccc3OC)CC2)c(O)c2ncccc12	x	x	x	x	1.6µM	x
O=C(/C=C/c1ccccc1)Nc1scc(-c2ccccc2)c1C(=O)O	x	n	u	u	n	n
COc1cccc(NC(=O)CSc2nnc(-c3ccc(C)cc3)o2)c1	n	u	n	13µM	n	n
Cc1ccc(-c2cn3c(n2)sc2cc(C(=O)NC4CCCCCC4)ccc23)c(C)c1	n	x	n	x	n	n
CC1CCN(S(=O)(=O)c2ccc3nc(NCc4ccc(F)cc4)ccc3c2)CC1	n	x	u	x	n	13µM
CC1CCN(CCNC(=O)c2ccc3c(=O)n(Cc4ccc(Cl)cc4)c(=S)[nH]c3c2)CC1	x	11µM	n	u	n	n
Nc1nc2ccccc2n1CCOc1ccc(Br)cc1	x	x	n	x	n	u
COc1ccc(CN2CCC(n3cc(C(=O)N4CCCCC4)nn3)CC2)c(OC)c1	x	x	n	x	x	x
COc1ccccc1CCNC(=O)c1ccc2c(c1)c(C)c(C)n2C	x	x	x	x	n	u
SMILES	ATXN2 expr inh	RORgamma inh	ATXN viability	Gal4-VP16 FLuc	HepG2 viability	TGFb SMAD3 inh
COc1ccc(OC)c2c1C(=O)C(Cl)=C(Cl)C2=O	7.08µM	5.01µM	7.94µM	5.01µM	n	3.16µM
Cc1cc(Sc2nnc(/N=C/N(C)C)s2)c2ccccc2n1	x	8.9µM	u	u	11µM	8.9µM
CCn1c(=O)c2c(n3c(=S)[nH]nc13)-c1ccccc1CC21CCCCC1	n	2.8µM	n	n	n	n
Cc1ccc(Cn2c(C3CCCN3c3nc(-c4cc(Cl)c(N)c(Cl)c4)cs3)nc3cc(C(=O)NCCCO)ccc32)cc1 (centres undefined)	n	x	u	x	n	u
COCc1c(C(=O)N2CCCC(C)C2)cnn1-c1nccc(-c2cc(C)sc2C)n1 (centres undefined)	x	x	n	x	x	x
O=C(CCn1c(=O)c2cccn2c2cccnc21)NCc1ccccc1F	x	x	x	x	n	n
O=S(=O)(c1ccc(N2CCN(c3ccc(F)cc3)CC2)cc1)N1CCCC1	n	n	n	n	n	n
O=C(O)c1cccc(CSc2nnc(-c3ccc(Cl)cc3)o2)c1	x	u	n	0.794µM	n	n
O=S1(=O)CCOC[C@H](CC2CCCCC2)N1Cc1cccc(Cl)c1	n	n	n	n	n	16µM
COC(=O)c1cc2sccc2n1Cc1c(C)cc(C)cc1C	n	x	n	x	n	n
Cc1cccc(OCC(=O)Nc2ccc(-c3nc4cc(C)ccc4o3)c(O)c2)c1	n	x	n	x	n	n
CCC(C)[C@H](NC(=O)C1CCC(CNC(=O)[C@@H]2CCCN2C(=O)OC(C)(C)C)CC1)C(=O)O (some centres undefined)	n	n	n	n	n	n
CCOC(=O)C1(CC2CCCCO2)CCN(Cc2nc3ccccc3[nH]2)CC1 (centres undefined)	n	n	n	n	n	n
CC1=C(C(=O)Nc2cccc(F)c2)C2(CCCCCC2)OC1=O	x	x	x	x	n	n
Cc1ccc(-n2c(C)cc(/C=N/NC(=O)c3ccncc3)c2C)cc1C	n	3.98µM	n	u	n	n
COc1ccc(-n2c(=O)c3c4c(sc3n(Cc3ccccc3Cl)c2=O)CCC4)c(OC)c1	n	x	u	x	n	n
CCOC(=O)c1cnc(-n2nc(C)cc2C)nc1Nc1ccc(OC)cc1	n	1.58µM	n	2.51µM	n	n
CC(=O)c1cccc(NC(=O)CC2S/C(=N/N=C/c3ccccc3)NC2=O)c1 (centres undefined)	x	n	x	n[10 µM]	n	n
COc1cccc(N2CCN(C(=O)c3ccc4c(Cl)c5c(nc4c3)CCCC5)CC2)c1	n	x	u	x	n	11µM
C[C@H](O)[C@@H]1C(=O)N2C(C(=O)O)=C(S[C@@H]3CN[C@H](CNS(N)(=O)=O)C3)[C@@H](C)[C@@H]12	n	x	x	x	x	x
Cc1ccc2oc(=O)c3cnn(CC(=O)Nc4cccc(C(F)(F)F)c4)c3c2c1	x	x	x	x	n	n
CCn1c(C(=O)OC)cc2c1ccn2-c1ccc(F)cc1	n	u	n	n	13µM	n
COc1ccccc1C/C(N)=N/OC(=O)c1ccc2c(c1)OCO2	x	0.89µM	u	u	n	n
COc1cccc(/C=N/Nc2nc3ccccc3n3cnnc23)c1O	u	u	n	u	n	n
Cc1ccc(/C=N\NC(=O)COc2ccc(C)cc2[N+](=O)[O-])cc1	n	n	n	n	n	n
S=c1[nH]nc(-c2cc(-c3ccccc3)n[nH]2)n1/N=C/c1ccccc1	n	n	n	n	n	n
CCc1ccc(-n2c(C)cc(/C=N/NC(=O)OC)c2C)cc1	x	n	n	n	n	u
O=C(c1cccs1)N1CCc2c([nH]c3ccccc23)C1c1ccccn1 (centres undefined)	n	n	n	n	n	n
